The text below walks through data of PubChem BioAssay (NCI).

The panel holds about 83,000 compounds, 20% with a hit somewhere; the sample as a whole holds those more often.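 Cells were grown in 96-well plates and exposed to the test compound at a single concentration for 48 hours; results are reported as percent growth, with values below 10 considered active.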 Values without a mark were called inactive. Calls of active or inactive are those of the source.

Among the test systems are SK-MEL-2 melanoma; EKVX NSCLC; SN12C renal; UO-31 renal; TK-10 renal; ACHN renal; CAKI-1 renal; A498 renal; CCRF-CEM leukemia; MOLT-4 leukemia; SR leukemia; RPMI-8226 leukemia; OVCAR-8 ovarian; OVCAR-5 ovarian; OVCAR-4 ovarian; SK-OV-3 ovarian; IGROV1 ovarian; OVCAR-3 ovarian; HS 578T breast; NCI/ADR-RES ovarian.
What all share (test): NCI-60 one-dose screen, 48 h (100 = growth as untreated, 0 = no growth, -100 = all killed)
Settings in all cases: 10 µM unless noted

For `Cc1ccc(-c2csc(N(C(=O)N3CCN(c4cc5c(cc4F)c(=O)c(C(=O)O)cn5C4CC4)CC3)c3ccccc3)n2)cc1`, the growth with SK-MEL-2 melanoma was -4.42% (active); in the assay on EKVX NSCLC it was 20.9%; in the assay with SN12C renal, 9.07% (active); in the assay on UO-31 renal, 7.46% (active); with TK-10 renal, 20.6%; in the assay on ACHN renal, 5.63% (active). Further, the growth is 2.42% (active) in the assay on CAKI-1 renal; 7.58% (active) with A498 renal; 21% with CCRF-CEM leukemia; 16.6% in the assay with MOLT-4 leukemia; 20.2% in the assay with SR leukemia; 17.6% in the assay on RPMI-8226 leukemia. Also, the growth was 15.6% in the assay with OVCAR-8 ovarian; 13.2% in the assay on OVCAR-5 ovarian; 28.4% in the assay on OVCAR-4 ovarian; 28.2% with SK-OV-3 ovarian; 12.5% in the assay with IGROV1 ovarian; 7.88% (active) in the assay with OVCAR-3 ovarian. Moreover, the figures for the growth in the assay on HS 578T breast and with NCI/ADR-RES ovarian were 33.5% and 6.88% (active), respectively.
For the compound `C=C(C)[C@@H]1CC[C@]2(COC(C)=O)CC[C@]3(C)[C@H](CC[C@@H]4[C@@]5(C)CCCN(C(C)=O)C(C)(C)[C@@H]5CC[C@]43C)[C@@H]12`, the growth with SK-MEL-2 melanoma was 61.3%; in the assay on EKVX NSCLC it was 90%; in the assay on SN12C renal, 67.5%; in the assay with UO-31 renal, 77%; in the assay on TK-10 renal, 90.3%; with ACHN renal, 27.9%. The growth is 24.3% with CAKI-1 renal; 108% with A498 renal; 59.9% with CCRF-CEM leukemia; -9.89% (active) in the assay on MOLT-4 leukemia; -35.6% (active) in the assay on SR leukemia; -6.5% (active) in the assay on RPMI-8226 leukemia. Moreover, the growth in the assay on OVCAR-8 ovarian was 48.6%; in the assay with OVCAR-5 ovarian, 59.2%; in the assay on OVCAR-4 ovarian, 50.7%; in the assay on SK-OV-3 ovarian, 111%; in the assay on IGROV1 ovarian it was 57.6%; in the assay with OVCAR-3 ovarian, 88.3%. The growth in the assay with HS 578T breast was 73.3%; in the assay on NCI/ADR-RES ovarian, 66.9%.
With `N#Cc1c(Nc2ccc(N3CCOCC3)cc2)nc(SCC(=O)c2ccc(Br)cc2)nc1-c1ccccc1`, the growth with SK-MEL-2 melanoma is 94.4%; in the assay with EKVX NSCLC, 100%; with SN12C renal, 104%; in the assay on UO-31 renal, 87.3%; with TK-10 renal, 96.6%; in the assay on ACHN renal, 109%. Further, the growth was 99.7% with CAKI-1 renal; 105% with A498 renal; 125% in the assay on CCRF-CEM leukemia; 99.2% in the assay on MOLT-4 leukemia; 101% in the assay on SR leukemia; 111% in the assay with RPMI-8226 leukemia. Besides, the growth was 101% in the assay on OVCAR-8 ovarian; 95.6% in the assay with OVCAR-5 ovarian; 105% in the assay with OVCAR-4 ovarian; 95% in the assay with SK-OV-3 ovarian; 107% in the assay on IGROV1 ovarian; 105% in the assay with OVCAR-3 ovarian. The growth was 105% with HS 578T breast and 103% in the assay with NCI/ADR-RES ovarian.
In the case of `CC(=O)c1sc2sc(C(C)=O)c(C)c2c1C`, the growth was 107% in the assay on SK-MEL-2 melanoma; 42.8% in the assay with EKVX NSCLC; 98% in the assay with SN12C renal; 88.4% with UO-31 renal; 74.9% with TK-10 renal; 98.9% with ACHN renal. In addition, the growth in the assay on CAKI-1 renal was 86.4%; in the assay on A498 renal it was -82.4% (active); in the assay with CCRF-CEM leukemia, 63.6%; in the assay with MOLT-4 leukemia, 85.5%; with SR leukemia, 75.6%; in the assay with RPMI-8226 leukemia, 66.7%. For the same compound, the growth with OVCAR-8 ovarian is 84%; with OVCAR-5 ovarian, 93.2%; with OVCAR-4 ovarian, 108%; in the assay with SK-OV-3 ovarian, 81.2%; in the assay on IGROV1 ovarian, 101%; in the assay on OVCAR-3 ovarian, 110%. In addition, the growth is 92% with HS 578T breast and 95.6% with NCI/ADR-RES ovarian.
As for `CC/C(Cc1ccccc1)=C(\c1ccc(OCCCN(C)C)cc1)c1ccc(OC(=O)NCc2ccccc2)cc1`, the growth is 97.5% in the assay with SK-MEL-2 melanoma; 78% with EKVX NSCLC; 77.2% in the assay on SN12C renal; 61.5% in the assay on UO-31 renal; 92.2% with TK-10 renal; 97.4% in the assay with ACHN renal. The growth in the assay on CAKI-1 renal is 93.6%; in the assay on A498 renal it was 85.2%; with CCRF-CEM leukemia, 58.3%; in the assay with MOLT-4 leukemia it was 45.4%; with SR leukemia it was -22% (active); in the assay on RPMI-8226 leukemia, 60.4%. In addition, the growth in the assay with OVCAR-8 ovarian is 76.1%; in the assay with OVCAR-5 ovarian, 90.6%; in the assay with OVCAR-4 ovarian it was 75.7%; in the assay on SK-OV-3 ovarian it was 91.2%; with IGROV1 ovarian, 59%; in the assay on OVCAR-3 ovarian, 87.8%. Besides, the results for the growth in the assay with HS 578T breast and in the assay on NCI/ADR-RES ovarian were 73.4% and 81.4%, respectively.
Take `CC1=CCC(OC(=O)C(C)(C)CC(O)(C(C)O)C(O)C2(C)C=CC(Cc3ccc(C(C)C)cc3)(C(C)C)CC2)(C(C)C)CC1` (centres undefined): the growth in the assay on SK-MEL-2 melanoma was 110%; with EKVX NSCLC, 98.3%; with SN12C renal, 105%; in the assay with UO-31 renal it was 81.5%; with TK-10 renal, 86.4%; with ACHN renal, 102%. For the same compound, the growth with CAKI-1 renal is 94.6%; in the assay on A498 renal, 76.2%; with CCRF-CEM leukemia, 79.2%; in the assay on MOLT-4 leukemia, 94.1%; in the assay on SR leukemia, 99%; in the assay with RPMI-8226 leukemia, 108%. In addition, the growth with OVCAR-8 ovarian was 104%; in the assay on OVCAR-5 ovarian it was 94.9%; with SK-OV-3 ovarian, 107%; with IGROV1 ovarian, 95.5%; in the assay on OVCAR-3 ovarian, 102%; in the assay with HS 578T breast it was 101%. Also, in the assay with NCI/ADR-RES ovarian, the growth is 98.2%.
On to `O=S1(=O)C=C(c2ccccc2)C(c2ccccc2)=C1`, for which the growth was 52.1% with SK-MEL-2 melanoma; 90.1% in the assay with EKVX NSCLC; 12.8% with SN12C renal; -6.37% (active) with UO-31 renal; -37.1% (active) with TK-10 renal; -47.4% (active) with ACHN renal. Also, the growth was -15.6% (active) in the assay on CAKI-1 renal; 79.5% in the assay on A498 renal; 2.77% (active) with CCRF-CEM leukemia; 1.8% (active) with MOLT-4 leukemia; -3.82% (active) with SR leukemia; 4.61% (active) in the assay on RPMI-8226 leukemia. Besides, the growth in the assay on OVCAR-8 ovarian was 6.07% (active); with OVCAR-5 ovarian, 85.1%; in the assay on OVCAR-4 ovarian, 27.6%; in the assay on SK-OV-3 ovarian, 88.8%; with IGROV1 ovarian, 11.7%; with OVCAR-3 ovarian it was -86% (active). The growth was -5.2% (active) with HS 578T breast and 8.7% (active) in the assay on NCI/ADR-RES ovarian.
